# Assay outcomes (PubChem BioAssay)
# The list is not random: actives were taken first. Their share in the collection is about 1.2%.
# RGS8-Gao reg – human RGS8-Galphao interaction regulation | P09471 | multiplexed bead flow cytometry, RGS8-Galphao binding; actives lie on both sides | response (percent of control binding), % at 10 µM | 0.34% of 220,000 active | AID 1423; in the data active = response below about 60% or above about 140%; inactive = in between;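 also: Galphao activated as the GDP aluminium fluoride complex binding bead-coupled RGS8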
# Target sequence (P09471 whole entry, looked up): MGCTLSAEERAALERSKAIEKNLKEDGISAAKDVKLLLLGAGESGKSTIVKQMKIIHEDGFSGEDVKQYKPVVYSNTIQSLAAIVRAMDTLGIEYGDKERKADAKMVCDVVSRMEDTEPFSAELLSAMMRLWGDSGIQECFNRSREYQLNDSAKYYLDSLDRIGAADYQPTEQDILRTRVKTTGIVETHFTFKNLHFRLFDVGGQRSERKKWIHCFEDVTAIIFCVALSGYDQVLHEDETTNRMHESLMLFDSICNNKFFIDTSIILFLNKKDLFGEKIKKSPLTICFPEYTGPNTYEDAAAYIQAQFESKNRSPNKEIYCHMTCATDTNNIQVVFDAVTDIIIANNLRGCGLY
# RGS16-Gao HTS – RGS16-Galphao interaction regulator (human); O15492+P09471; bead-based flow cytometry RGS16-Galphao binding, fluorescence; actives lie on both sides; binding response (% of control), % at 10 µM; 0.38% of 220,000 active; AID 1441; call rule not given here;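 also: Galphao activated by GDP with aluminum fluoride before binding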
# RGS7-Gao – modulates binding of RGS7 to human Galphao; P09471; Multiplexed bead flow cytometry; actives lie on both sides; binding response (% of control), % at 10 µM; 0.35% of 220,000 active; in the data active = binding response below about 49% or above about 150%; inconclusive = no clear call, values can overlap the other calls; inactive = in between;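 also: fluorescent Galphao held in activated GDP-AlF4 state binding bead-coupled RGS7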
# GSH fluor – compound fluoresces at 488/530 nm on GSH beads; GSH beads flow cytometry, compound fluorescence 488/530 nm; stronger effect = higher value; 0.25% of 190,000 active; fluorescence (KMESF) at 10 µM; in the data active = fluorescence above about 89;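 also: glutathione beads carrying GST-tagged Bcl family fusion proteins plus one bare bead set; values are compound well signal with DMSO vehicle wells as background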
# RGS4-Gao reg – modulates binding of RGS4 to human Galphao; P09471; Multiplexed bead flow cytometry; actives lie on both sides; binding response (% of control), % at 10 µM; 0.33% of 220,000 active; in the data active = binding response below about 49% or above about 150%; inactive = in between;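 also: fluorescent Galphao activated with aluminum fluoride binding bead-coupled RGS4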
# Avidin fluor – compound fluoresces at 488/530 nm on avidin beads; compound fluorescence 488/530 nm, flow cytometry; stronger effect = higher value; 0.38% of 220,000 active; fluorescence (KMESF) at 10 µM; in the data active = fluorescence above about 47
# Starred values were filed as active, the others as inactive; ? = inconclusive; / = not tested or not shown; [ ] = dose if it differs, or a comment.
SMILES,RGS8-Gao reg,RGS16-Gao HTS,RGS7-Gao,GSH fluor,RGS4-Gao reg,Avidin fluor
Cc1onc(-c2ccccc2)c1C(=O)Nc1ccc(S(=O)(=O)NC(C)(C)C)cc1,104,113,101,27,101,10
C=CCn1c(=O)c2c(nc3n2CCS3)n(C)c1=O,99,106,107,12,105,7
CCOCC(=O)Nc1c(C)n(C)n(-c2ccccc2)c1=O,102,107,106,31,105,14
CCCC(=O)Nc1nc(C)c(-c2csc(Nc3cc(OC)ccc3OC)n2)s1,101,102,121,22,107,80*
Cn1c(=O)c2c(ncn2CC(=O)Nc2ccccc2N2CCOCC2)n(C)c1=O,100,103,122,26,106,67*
CC(=O)Nc1ccc(S(=O)(=O)N2CCSC2c2ccc(Cl)cc2)cc1 (stereo not given),86,60,100,265*,97,9
Cc1ccc(C)c(CSC2=NN3CCCC(=O)N=C3S2)c1,87,83,?,/,82,6
CCc1cccc(CC)c1NC(=O)COC(=O)c1cccc(S(=O)(=O)N2CCc3ccccc3C2)c1,101,102,98,17,101,3
Cc1ccc(S(=O)(=O)Nc2nonc2C)cc1,34*,29,31*,33,38*,4
COc1ccccc1NC(=O)CCN1CCCCCC1,4.6*,-2.5*,0.6*,32,3.0*,-2
COC(=O)c1ccc(OC(=O)c2ccccn2)cc1,99,101,102,269*,100,7
O=S(=O)(CCc1ccccc1)/N=C/c1cccs1,98,124,118,17,118,51*
COc1ccc(CCNC(=O)c2cc(-c3cc(C)c(C)cc3O)n[nH]2)cc1OC,97,105,132,22,109,90*
Cc1cc(N2CCCCC2)nc(N2CCOCC2)n1,106,109,125,35,110,111*
CCOc1ccccc1N1CCN(C(=O)c2ccncc2)CC1,101,102,103,13,102,38
COc1ccc(NC(=O)Cn2cc(S(=O)(=O)Cc3ccccc3)c3ccccc32)c(OC)c1,96,93,90,12,93,8
COc1ccccc1NC(C)=O,81,-1,76,251*,78,4
CCOC(=O)c1cnn(-c2ncnc3sc4c(c23)CCC4)c1N,102,125,116,23,121,52*
Cc1ccc(C2=NN(CCC(=O)NCc3ccc4c(c3)OCO4)C(=O)CC2)cc1,97,119,115,226*,115,32
Cc1cc(N2CCOCC2)nc(N2CCOCC2)n1,99,98,?,23,102,11
CC(C)Cn1c(N)c(C(=O)CSc2ncnc3sc4c(c23)CCCC4)c(=O)n(C)c1=O,98,91,98,101*,101,3
CCC(C)Sc1nc2ccccc2n1CC(=O)O (stereo not given),95,106,93,12,96,17
Cc1nc2ccc(F)cc2cc1C(=O)Nc1cccc(Cl)c1C,100,103,94,19,96,3
CCOC(=O)c1sc(NC(=O)CSc2nc(C)cc(C)n2)c(C#N)c1C,102,105,108,13,106,49*
CC1N(O)C(C)(C)C(c2ccccc2)=[N+]1[O-] (stereo not given),81,77,84,103*,82,3
SMILES,RGS8-Gao reg,RGS16-Gao HTS,RGS7-Gao,GSH fluor,RGS4-Gao reg,Avidin fluor
CNS(=O)(=O)c1ccc(C)cc1,104,97,102,24,105,12
O=C(Nc1ccccn1)C(=O)N1CCCCC1,87,59,94,96*,89,5
NC(=O)CC(NC(=O)Cc1cccc2ccccc12)c1ccc(N2CCc3ccccc3C2)c([N+](=O)[O-])c1 (stereo not given),101,98,?,/,104,8
COc1ccc(C(CNC(=O)c2ccccc2SC)N(C)C)cc1 (stereo not given),99,104,?,17,102,10
CCC(C)(C(=O)NC1CCCCC1)N(C(=O)CNC(=O)c1ccccc1)c1c(C)n(C)n(-c2ccccc2)c1=O (stereo not given),100,97,96,10,100,4
Cc1cc(C)nc(Nc2ncc(O)n2-c2ccc(C)c(C)c2)n1,104,104,112,18,105,56*
CCOC(=O)c1cc(-c2ccc(C#N)cc2)nc2c1c(C)nn2CCC#N,100,93,104,13,99,7
CN(CC(=O)N1CCN(c2ccccn2)CC1)S(=O)(=O)c1ccccc1,100,101,106,12,104,49*
O=C(CN1C(=O)c2ccccc2C1=O)OCC(=O)N1CCc2ccccc2C1,99,103,96,268*,100,8
COc1ccccc1Nc1nc(N)nc(CN2CCC(C)CC2)n1,97,96,98,17,97,6
O=C1COc2ccc(C(=O)COC(=O)Cn3cnc4ccccc43)cc2N1,104,107,107,272*,104,7
O=C1CN(C(=O)CNCc2ccccc2)c2ccccc2N1,102,101,?,/,104,4
CCN(CC)CCn1c(=N)n(CC(O)COc2ccccc2)c2ccccc21 (stereo not given),91,87,?,/,113,51*
COc1ccc(C2CC(C)=C(C#N)S(=O)(=O)C2C#N)cc1 (stereo not given),102,97,?,/,101,6
O=C(c1cccc(F)c1)N1CCN(C2CCCCC2)CC1,99,101,95,269*,97,6
CCOc1ccc(/C(O)=C2\C(=O)C(=O)N(c3cc(C)on3)C2c2ccccc2OC)cc1 (stereo not given),116,162,138,15,142,76*
CCOC(=O)/C(C#N)=C/Nc1ccccc1OC(F)(F)F,95,91,?,/,134,105*
N=C1S/C(=C\c2cccc3ccccc23)C(=O)N1c1ccc(F)cc1,101,101,99,8,100,10
CCN1/C(=C\C=C(C(C)=O)C(C)=O)Sc2ccccc21,100,94,98,14,95,6
CN(C)S(=O)(=O)c1cc(NC(=O)CN2CCN(c3ccccc3O)CC2)ccc1Cl,102,100,98,18,99,24
CC1CN/C(=C\C(=O)c2ccc(Cl)cc2)C(=O)N1 (stereo not given),103,111,100,14,101,6
O=C(CSC1=NCCS1)N1CCOCC1,103,107,100,249*,101,8
CC(C)=CC(=O)OCC(=O)Nc1nc(C)c(Cl)cc1Cl,102,108,101,273*,101,8
